Activity calls are given as the source filed them. Calls come from the whole dose curve; as a rule, active = well fitted curve in the direction sought with a large enough effect; inconclusive = small, poorly fitted or top-dose-only effect, or effect the other way, or another doubt; inactive = no such curve, though single readings can be large or run the other way.

This assay is described as follows: Inducers of the Endoplasmic Reticulum Stress Response (ERSR) in human glioma: Validation (AID 504836). The conditions noted are these: human glioma cells, ER stress response reporter; series mostly up to 38.3 µM. The method, boiled down:
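Stably transfected U87-MG human glioma cells carrying a GRP78-based luminescent sensor were seeded at 1000 cells/well, pin-dosed with compounds and incubated 16 h. Luciferase reagent was then added, and end-point luminescence was read after 10 min at room temperature.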
Turning to `NC(Cc1ccc(Cl)cc1)C(=O)O` (configuration not stated), the molecule was classed as inactive.

For the molecule `Nc1ncnc2c1ncn2[C@@H]1O[C@H](CO)[C@@H](O)[C@H]1O`, the molecule was classed as inactive.

For `CCN(CC)CCOC(=O)c1ccc(N)cc1`, the molecule was called inactive.

In the case of `CNCC(O)c1ccc(O)c(O)c1` (configuration not stated), the molecule was classed as inactive.

In the case of `COc1ccc(C2CNC(=O)C2)cc1OC1CCCC1` (configuration not stated), the molecule was classed as inactive.

On to `NC(=O)c1ncn([C@@H]2O[C@H](CO)[C@@H](O)[C@H]2O)c1O`, for which the outcome was inactive.

Consider `CNCCC=C1c2ccccc2CCc2ccccc21`, for which the result was inactive.

With `CCN(CC)C(C)CN1c2ccccc2Sc2ccccc21` (configuration not stated), the call was inactive.

Regarding `Cc1nc2c([nH]1)c(=O)n(C)c(=O)n2Cc1ccco1`, the molecule was classed as inactive.

For `COC(=O)[C@@H]1[C@H]2C[C@H]3c4[nH]c5ccccc5c4CCN3C[C@@H]2CC[C@@H]1O`, the call was inactive.

Regarding `CC(CCc1ccc(O)cc1)NCCc1ccc(O)c(O)c1` (configuration not stated), the outcome was inactive.

Take `CC(=O)OCC1=C(C(=O)O)N2C(=O)[C@@H](NC(=O)Cc3cccs3)[C@H]2SC1`: the result was inactive.

As to `CNCCCC12CCC(c3ccccc31)c1ccccc12`, the call was inactive.

For the molecule `CCN1CCC[C@H]1CNC(=O)c1cc(S(N)(=O)=O)ccc1OC`, the call was inactive.

As for `NC(N)=Nc1nc(CSCC/C(N)=N/S(N)(=O)=O)cs1`, the molecule was classed as inactive.

With `NCCS(=O)(=O)O`, the outcome was inactive.

`Nc1nc2ccc(OC(F)(F)F)cc2s1`: the call was inactive.

In the case of `O=C(O)CCCCCCCC(=O)O`, the molecule was called inactive.

With `CC(C)NNC(=O)c1ccncc1`, the outcome was inactive.

Take `NC(N)=NC(=O)Cc1c(Cl)cccc1Cl`: the outcome was inactive.

Take `COCCOC(=O)C1=C(C)NC(C)=C(C(=O)OC(C)C)C1c1cccc([N+](=O)[O-])c1` (configuration not stated): the molecule was classed as inactive.

Turning to `CNC[C@H](O)c1cccc(O)c1`, the molecule was classed as inactive.

Source of the values: PubChem BioAssay (NCATS).
